The source of these data is article PMC4336329 (PLoS ONE, 2015).

Hit rate of the full screen: of about 310,000 compounds, about 2,200 (0.71%) showed an effect of 50% or more. Effects have a minus sign here. This excerpt belongs to a sample that is enriched for strong results.

This experiment deals with human ether-à-go-go-related gene (hERG) potassium channel (human, UniProt Q12809). The experiment in a line: primary screen, population patch clamp on CHO cells stably expressing hERG; higher = less effect of the substance.
Chain of human ether-à-go-go-related gene (hERG) potassium channel (Q12809 whole entry, looked up): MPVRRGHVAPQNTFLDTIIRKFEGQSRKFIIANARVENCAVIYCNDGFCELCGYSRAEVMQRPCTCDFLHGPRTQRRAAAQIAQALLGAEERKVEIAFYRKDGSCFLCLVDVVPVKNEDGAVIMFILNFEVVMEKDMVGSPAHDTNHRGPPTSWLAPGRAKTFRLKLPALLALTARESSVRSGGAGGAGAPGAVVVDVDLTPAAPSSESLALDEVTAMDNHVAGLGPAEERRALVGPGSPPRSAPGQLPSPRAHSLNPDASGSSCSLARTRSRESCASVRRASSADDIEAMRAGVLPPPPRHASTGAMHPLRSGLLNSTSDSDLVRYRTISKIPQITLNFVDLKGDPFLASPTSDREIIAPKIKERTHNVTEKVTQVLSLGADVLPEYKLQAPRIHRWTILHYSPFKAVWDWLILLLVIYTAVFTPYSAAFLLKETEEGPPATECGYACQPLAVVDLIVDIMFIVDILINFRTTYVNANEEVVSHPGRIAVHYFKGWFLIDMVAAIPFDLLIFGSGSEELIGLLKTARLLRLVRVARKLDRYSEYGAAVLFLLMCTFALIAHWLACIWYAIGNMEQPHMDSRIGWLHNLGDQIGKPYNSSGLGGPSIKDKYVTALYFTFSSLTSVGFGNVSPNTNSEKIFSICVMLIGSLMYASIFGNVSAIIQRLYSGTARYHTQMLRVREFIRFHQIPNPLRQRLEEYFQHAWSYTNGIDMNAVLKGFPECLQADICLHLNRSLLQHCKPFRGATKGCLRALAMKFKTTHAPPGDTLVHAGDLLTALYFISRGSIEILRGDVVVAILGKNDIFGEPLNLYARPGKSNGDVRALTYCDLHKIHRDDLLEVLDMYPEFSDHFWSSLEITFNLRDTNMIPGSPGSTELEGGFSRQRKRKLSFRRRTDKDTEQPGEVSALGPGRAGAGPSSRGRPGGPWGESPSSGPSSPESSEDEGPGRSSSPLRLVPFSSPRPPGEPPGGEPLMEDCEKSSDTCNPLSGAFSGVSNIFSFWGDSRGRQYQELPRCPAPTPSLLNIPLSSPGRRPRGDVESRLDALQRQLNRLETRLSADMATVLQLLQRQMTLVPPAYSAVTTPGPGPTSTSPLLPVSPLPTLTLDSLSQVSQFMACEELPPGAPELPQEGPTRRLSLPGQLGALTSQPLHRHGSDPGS
Consider `O=C(NCC1(O)CCCCC1)C1CCC(=O)N(Cc2ccccc2F)C1` (stereo not drawn), for which the “hERG current change (%, negative = inhibition) at 1uM” value came to 15.8%.
For the compound `Cc1cc[n+](CC(=O)Nc2cc(C(F)(F)F)ccc2Cl)cc1.[Cl-]`, the “hERG current change (%, negative = inhibition) at 1uM” value is reported as 5.29%.
For `CC(C)CC(=O)OCC(=O)Nc1ccccc1Sc1ccccc1`, the “hERG current change (%, negative = inhibition) at 1uM” value is on record as 11.1%.
On to `Cl.O=C(CCCN1CCC(O)(c2cccc(C(F)(F)F)c2)CC1)c1ccc(F)cc1`, for which the “hERG current change (%, negative = inhibition) at 1uM” value is given as -80.9%.
Regarding `COc1cccc(CN2CCC(N(CCc3ccccc3)Cc3ccccc3)CC2)c1OC.O=C(O)C(=O)O`, the “hERG current change (%, negative = inhibition) at 1uM” value turned out to be 0.877%.
`CCCNc1cc(C)oc(=O)c1C(=O)CC`: the “hERG current change (%, negative = inhibition) at 1uM” value is on record as 18.4%.
Next, `c1ccc(CSc2ncnc3c2oc2ccccc23)cc1`: 9.56%; `Cc1ccccc1OCC(=O)N1CCC2(CC1)CC(=O)c1ccccc1O2`: -10.3%.
As for `O=C(NC1CCCCC1)c1ccccc1NC(=O)C1CC(=O)N(c2ccccc2)C1` (stereo not drawn), the “hERG current change (%, negative = inhibition) at 1uM” value was -64.3%.
For `CC(=O)N1CCN(c2ccccc2NC(=O)c2cc(Br)ccc2Cl)CC1`, the “hERG current change (%, negative = inhibition) at 1uM” value is -27%.
As to `COc1cccc(CN2CCCC(CNC(=O)c3ccc(F)cc3)C2)c1OC` (stereo not drawn), the “hERG current change (%, negative = inhibition) at 1uM” value is reported as -12.6%.
With `Cc1cccc(C(=O)Nc2cccc3cccnc23)c1`, the “hERG current change (%, negative = inhibition) at 1uM” value amounted to 17.4%.
As for `CCOC(=O)N1CCN(C(=O)c2cc(-c3ccc(F)cc3)[nH]c2C)CC1`, the “hERG current change (%, negative = inhibition) at 1uM” value is given as -54.1%.
For the compound `CC(=O)Nc1ccc(S(=O)(=O)NC2(C(F)(F)F)NC(=O)N(c3ccccc3F)C2=O)cc1` (stereo not drawn), the “hERG current change (%, negative = inhibition) at 1uM” value is listed as 19.3%.
Next, `O=c1c2[nH]c3ccc(Cl)cc3c2ncn1CCN1CCCCC1`: -43.9%; `O=C(OCc1nnc(-c2ccc([N+](=O)[O-])cc2)o1)C1CCN(C(=O)c2ccc(F)cc2)CC1`: -71.4%; `CCOC(=O)C1(CCc2ccccc2)CCN(Cc2ccccn2)CC1`: -57.1%.
In the case of `CSCCC(NC(=O)c1cc(C(C)(C)C)oc1C)C(=O)O` (stereo not drawn), the “hERG current change (%, negative = inhibition) at 1uM” value was 15.6%.
On to `CCC(=O)N1CCN(c2ccc(OC)cc2[N+](=O)[O-])CC1`, for which the “hERG current change (%, negative = inhibition) at 1uM” value worked out at -0.687%.
Consider `CCN1CCN(CCNC(=O)C2CCCN(Cc3nc(-c4cccc(Cl)c4)oc3C)C2)CC1` (stereo not drawn), for which the “hERG current change (%, negative = inhibition) at 1uM” value amounted to 3.86%.
To `COc1ccc(CSC2=NCCN2)cc1Cl.Cl` belongs -7.52%.
As for `CCCCN(C)CCCNC(=O)C1CCC(CNS(=O)(=O)c2c(C)cc(C)cc2C)CC1` (stereo not drawn), the “hERG current change (%, negative = inhibition) at 1uM” value is -76.3%.
Regarding `COC(=O)c1[nH]c2ccccc2c1NC(=O)CN1CCCCCC1`, the “hERG current change (%, negative = inhibition) at 1uM” value was -3.6%.
On to `O=C(c1ccc2c(=O)n(Cc3ccccc3Cl)c(=S)[nH]c2c1)N1CCOCC1`, for which the “hERG current change (%, negative = inhibition) at 1uM” value was 13%.
`OC1CCCN(CC(O)COc2ccc(-c3ccccc3)cc2)C1` (stereo not drawn): the “hERG current change (%, negative = inhibition) at 1uM” value is on record as -0.151%.
For `Cc1ccc(C(=O)N/C(=C\c2ccc(-c3ccc(Cl)cc3)o2)C(=O)NCCCN(C)C)cc1`, the “hERG current change (%, negative = inhibition) at 1uM” value is -93.5%.
For `CCCCN(CC)CCNC(=O)c1cn(-c2ccc(Cl)cc2)c(=O)c2ccccc12`, the “hERG current change (%, negative = inhibition) at 1uM” value was -81.6%.
Consider `S=c1[nH]nc(-c2ccc(Cl)cc2)n1-c1ccc2c(c1)OCCO2`, for which the “hERG current change (%, negative = inhibition) at 1uM” value is 7.4%.
Next, `COc1cccc(S(=O)(=O)Nc2noc3ccccc23)c1`: 14%; `O=C(Cc1ccc([N+](=O)[O-])cc1)OCc1c(F)cccc1Cl`: 14.7%; `O=C(CSc1nc2c(sc3ccccc32)c(=O)n1CCCN1CCCC1)NCc1ccccc1`: -67.9%.
For `COc1ccc(CCN(C(=O)c2ccc(F)cc2)C2=CC3CCC(C2)N3C)cc1OC.Cl` (stereo not drawn), the “hERG current change (%, negative = inhibition) at 1uM” value stood at -22.6%.
On to `COC(=O)CSc1ccc(C#N)c(SCC(=O)OC)c1`, for which the “hERG current change (%, negative = inhibition) at 1uM” value is on record as 12.6%.
To `CC(=O)c1c(C)[nH]c(C(=O)OCc2ccc(F)cc2Cl)c1C` belongs 10.6%.
Take `Cc1ccc(Nc2nc(N)nc(CN3CCN(c4ccccc4)CC3)n2)cc1Cl`: the “hERG current change (%, negative = inhibition) at 1uM” value stood at -10.8%.
`Cc1ccc(N(C)S(=O)(=O)c2cccc(C(=O)Nc3ccc(C)cn3)c2)cc1`: the “hERG current change (%, negative = inhibition) at 1uM” value worked out at 15.7%.
As for `Cc1ccc(C2=NN(CC(=O)NCCN(CC(C)C)CC(C)C)C(=O)CC2)cc1`, the “hERG current change (%, negative = inhibition) at 1uM” value is given as -3.88%.
Turning to `O=C(Nc1ccccc1)C1CCN(C(=O)c2ccc([N+](=O)[O-])cc2)CC1`, the “hERG current change (%, negative = inhibition) at 1uM” value is -67%.
`CCCn1c(SCC(=O)Nc2cccc(C(=O)OC)c2)nnc1-c1cccnc1`: the “hERG current change (%, negative = inhibition) at 1uM” value is reported as -22.5%.
Next, `COc1ccc(Nc2nnc(Cc3ccccc3)c(=O)[nH]2)c(OC)c1`: 8.03%; `Cc1cccc(Nc2nc(N)nc(CN3CCN(Cc4ccc5c(c4)OCO5)CC3)n2)c1`: -74.3%; `CCOC(=O)c1oc2ccccc2c1NC(=O)COc1cccc(OC)c1`: 14.2%.
For the compound `CC(C)c1ccc2c(c1)c(SC(C)(C)C)c(CC(C)(C)C(=O)O)n2Cc1ccc(Cl)cc1`, the “hERG current change (%, negative = inhibition) at 1uM” value turned out to be 5.14%.
For the compound `Cc1ccc(S(=O)(=O)c2cc3c(=O)n4ccccc4nc3n(Cc3ccco3)c2=N)cc1C`, the “hERG current change (%, negative = inhibition) at 1uM” value is on record as -6.2%.
Turning to `NC(=O)c1sc2nc(N3CCCCC3)c3c(c2c1N)CCCC3`, the “hERG current change (%, negative = inhibition) at 1uM” value came out at 4.86%.
As to `CCOC(=O)C1(CCOc2ccccc2)CCN(Cc2ccc(O)c(Cl)c2)CC1`, the “hERG current change (%, negative = inhibition) at 1uM” value is -2.25%.
As to `COc1ccc([N+](=O)[O-])cc1NS(=O)(=O)c1ccc(Cl)c(C(=O)Nc2sc3c(c2C#N)CCCCC3)c1`, the “hERG current change (%, negative = inhibition) at 1uM” value was 17.4%.
Next, `C#CCOCCOCCOCCNc1nc(N2CCOCC2)nc(N2CCN(C(=O)Cn3cc(CCC[NH+]=C(N)N)nn3)CC2)n1.[Cl-]`: 17.5%; `CCOC(=O)CNc1c(-c2ccccc2)nc2ccc(Cl)cn12`: -27.6%; `N#Cc1nc(COc2ccccc2)oc1N1CCN(Cc2ccccc2)CC1`: -3.01%.
Next, `CCN(CC)CCCNC(=O)c1cn(CC)c2ccc(S(=O)(=O)N3CCc4ccccc4C3)cc2c1=O`: 1.94%; `COc1cccc(C(=O)C2CCCN(Cc3cccc(C)n3)C2)c1` (stereo not drawn): -30.1%.
`COc1ccccc1Nc1nc(N)nc(CN2CCC(Cc3ccccc3)CC2)n1`: the “hERG current change (%, negative = inhibition) at 1uM” value was -95.7%.
For the compound `C=CCn1c(=N)c(C(=O)OCC)cc2c(=O)n3cccc(C)c3nc21`, the “hERG current change (%, negative = inhibition) at 1uM” value is listed as -73.7%.
Consider `CSc1ccccc1OCc1cc(C(=O)NCC(C)(C)N2CCOCC2)no1`, for which the “hERG current change (%, negative = inhibition) at 1uM” value is -72.2%.
On to `CC(=O)c1c(C(C)=O)c(C)n(C(c2ccccc2)c2ccccc2)c1C`, for which the “hERG current change (%, negative = inhibition) at 1uM” value came to -4.36%.
For `CCc1ccc2oc(-c3ccc(OC)cc3)cc(=[NH+]c3c(C)n(C)n(-c4ccccc4)c3=O)c2c1.F[B-](F)(F)F`, the “hERG current change (%, negative = inhibition) at 1uM” value was found to be -33.7%.
As for `O=C(NCCN1CCOCC1)/C(=C\c1ccc(F)cc1)NC(=O)c1ccccc1`, the “hERG current change (%, negative = inhibition) at 1uM” value is -51.7%.
In the case of `CC(=O)OC1C(N2CCCCC2)c2c(ccc(/C=C/C(=O)N3CCCCC3)c2O)OC1(C)C` (stereo not drawn), the “hERG current change (%, negative = inhibition) at 1uM” value came to 8.42%.
On to `CCOC(=O)c1c(NC(=O)CCS(=O)(=O)c2ccccc2)sc2c1CCN(C(C)C)C2.Cl`, for which the “hERG current change (%, negative = inhibition) at 1uM” value was -64.6%.
Next, `Cn1c(=O)c2c(nc(N3CCOCC3)n2C)n(C)c1=O`: -1.83%; `CCOC(=O)c1ccc(NC(=O)N2C[C@@H]3C[C@@H](C2)c2cccc(=O)n2C3)cc1`: 7.4%.
Consider `CN(C)CCSCc1nnc2n1-c1ccc(Cl)cc1C(c1ccccc1Cl)=NC2.c1ccccc1`, for which the “hERG current change (%, negative = inhibition) at 1uM” value was -51.9%.
Consider `Br.N=c1n(CCN2CCCCC2)c2ccccc2n1CC(=O)c1ccc(Cl)c(Cl)c1`, for which the “hERG current change (%, negative = inhibition) at 1uM” value is -14.7%.
Consider `O=C1CC(N2CCC(n3c(=O)[nH]c4ccccc43)CC2)C(=O)N1c1ccc(F)cc1` (stereo not drawn), for which the “hERG current change (%, negative = inhibition) at 1uM” value is 7.15%.
Take `Cc1nn(CC(=O)c2cccc(Cl)c2)c(C)c1[N+](=O)[O-]`: the “hERG current change (%, negative = inhibition) at 1uM” value came to 6.41%.
For `CCCC(=O)Nc1nnc(CCc2ccccc2)s1.Cl`, the “hERG current change (%, negative = inhibition) at 1uM” value came to 12.1%.
Turning to `O=C1CC2(CCN(C(=O)c3cccc(Cl)c3)CC2)Oc2ccccc21`, the “hERG current change (%, negative = inhibition) at 1uM” value is reported as -46.6%.
For `COc1cc(CN2CCN(c3cccc(C)c3C)CC2)cc(OC)c1O`, the “hERG current change (%, negative = inhibition) at 1uM” value is on record as -20.4%.
For the compound `COC(=O)c1cc(S(=O)(=O)NCC2CCN(Cc3ccc(F)cc3)CC2)c[nH]1`, the “hERG current change (%, negative = inhibition) at 1uM” value was 7.24%.
As to `OCCCNc1ncnc2sc3c(c12)CCN(Cc1ccccc1)C3`, the “hERG current change (%, negative = inhibition) at 1uM” value came to 7.54%.
Next, `CN(C)C=O.Cc1cccc(-n2nnnc2SCC(=O)N(CC(C)C)c2c(N)n(CC(C)C)c(=O)[nH]c2=O)c1`: 4.9%; `Cc1ccc2c(c1)NC(=O)C(CC(=O)NCCN(CC(C)C)CC(C)C)O2` (stereo not drawn): 0.19%.
On to `Cl.O=S(=O)(c1ccc2ccccc2c1)N(CC(O)CN1CCOCC1)c1ccccc1` (stereo not drawn), for which the “hERG current change (%, negative = inhibition) at 1uM” value is given as -21.2%.
Take `COc1ccc(OC)c(CN2CCC(CO)(CCOc3ccccc3)CC2)c1`: the “hERG current change (%, negative = inhibition) at 1uM” value turned out to be -30%.
Turning to `CN(CC#CC(O)(c1ccccc1)c1ccccc1)C(C)(C)C`, the “hERG current change (%, negative = inhibition) at 1uM” value is reported as -40.8%.
Next, `CN(C)c1nc2ccccc2c(N)c1-c1ccccc1.O=C(O)C(=O)O`: -39.7%.
Take `Cc1ccc(S(=O)(=O)Nc2cccc(C(=O)NCc3ccc(S(N)(=O)=O)cc3)c2)cc1`: the “hERG current change (%, negative = inhibition) at 1uM” value was 12.7%.
Turning to `O=c1c2ccccc2cnn1Cc1nnc(-c2cccs2)o1`, the “hERG current change (%, negative = inhibition) at 1uM” value is 13.7%.
For `COc1ccccc1CNC(=O)C1CCN(Cc2nc(-c3cccc(Cl)c3)oc2C)CC1`, the “hERG current change (%, negative = inhibition) at 1uM” value is -68.3%.
As for `CCC1CN(C(=O)N2CCC(C(=O)NCCc3ccccc3)CC2)c2ccccc2O1` (stereo not drawn), the “hERG current change (%, negative = inhibition) at 1uM” value worked out at 8.85%.
Consider `CCCC(=O)Nc1c(-c2cccs2)c(=O)c2ccccc2n1C`, for which the “hERG current change (%, negative = inhibition) at 1uM” value is listed as 5.25%.
Consider `CC1(C)Cc2c(cnn2-c2cccc(F)c2)C(NC(=O)c2csnn2)C1` (stereo not drawn), for which the “hERG current change (%, negative = inhibition) at 1uM” value is -85%.
Next, `CC1CCN(CCCCOc2ccc([N+](=O)[O-])cc2)CC1`: -77.8%; `CCN(CC)CCC(c1ccc(OC)cc1)c1c(O)cc(OC)cc1OC` (stereo not drawn): -25.8%; `Cn1cc(CN2CCC(n3nccc3NC(=O)c3ccccc3Cl)CC2)c2ccccc21`: -47.6%.
Next, `CSc1ccc(CN2CCC(Oc3cccc(C(=O)N4CCCC4)c3)CC2)cc1`: -36.7%.
